This is part of a sample that, as a whole, favours compounds with a hit. Of some 83,000 tested, about 20% had one in any assay.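 Activity criterion: percent growth below 10, measured after cells in 96-well plates were exposed to a single compound concentration for 48 hours.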 Unmarked numbers belong to inactive results. The source made the active and inactive calls.

For this test, the system named is NCI-H226 lung. Put plainly: NCI-60 one-dose screen, 48 h (100 = growth as untreated, 0 = no growth, -100 = all killed). The note with it: 10 µM unless noted. On the procedure: Growth inhibition of the NCI-H226 human Non-Small Cell Lung tumor cell line is measured as a screen for anti-cancer activity. Cells are grown in 96 well plates and exposed to the test compound for 48 hours. Compounds are tested at a single concentration, which is 10^-5 M for most compounds. The reported endpoint is percent growth (GI% or GIPRCNT), where numbers from 0 - 100% represent growth inhibition, and numbers from -100% - 0 represent cell death. For example, a value of 40 represents 60% growth inhibition. A value of 0 means no net growth occurred over the course of the experiment. A value of -40 indicates 40% of cells at the beginning of the experiment died by the end of the experiment. A value of -100 means all cells are dead at the end of the experiment.
NCI-60 Human Tumor Cell Lines Screen was performed using the standard one-dose NCI protocol, which is described in more detail at https://dtp.cancer.gov/discovery_development/nci-60/default.htm.
Compounds with GIPRCNT values below 10 were considered active. Activity score was based on GIPRCNT using the following formula: […]
Score is 0 for GIPRCNT values of 100 or above, 50 for GIPRCNT values of 0, and 100 for GIPRCNT values of -100.
As for `O=C(O)C1CN(c2cccc(Cl)c2)N(c2cccc(Cl)c2)C1=O` (stereo not given), the growth was 92.8%.
With `CCCCn1sc(=O)n(Cc2ccc(CNC(=O)OCc3ccc4c(Br)cc(Br)c(O)c4n3)cc2)c1=O`, the growth was 31.6%.
For `COCCCOc1cc(C[C@@H](C[C@H](N)[C@@H](O)C[C@H](C(=O)NCC(C)(C)C(N)=O)C(C)C)C(C)C)ccc1OC` the value was 102%.
With `O=C(Cn1nnc2ccccc21)Nc1ccc(-c2nc3ccccc3s2)cc1`, the growth is 67.5%.
For `COC(=O)c1c2c(n3ccc(C)cc13)C(=O)c1ccccc1C2=O`, the growth is 62.1%.
For `COc1cc(C#Cc2ccc(=O)oc2C#Cc2ccccc2)cc(OC)c1OC` the value was 76.6%; for `CC(C)c1ccc(C(=O)Nc2sc3cc(O)ccc3c2C#N)cc1`, 58.2%.
Turning to `COc1cc(-c2nc(SCCC(C)C)nc(N3CCOCC3)c2C#N)cc(OC)c1OC`, the growth is 106%.
The result for `CCOC(=O)/C=C/c1c(C)[nH]c(=O)[nH]c1=O` reads 98.6%; that for `CCOC(=O)c1c(C)nc2ccccc2c1/C=C/c1ccc(OC)cc1`, 61.8%.
On to `COc1ccc(/C=C/C(=O)c2cc3c(N)c(C(=O)Nc4ccc(OC)cc4)sc3nc2C)cc1`, for which the growth is 49.4%.
For the compound `O=C(O)CCCc1cnc2c3sccc3nc(SCc3c(Cl)cccc3Cl)n12`, the growth was 83.1%.
As for `Nc1c(C(=O)O)cc(Cl)cc1[N+](=O)[O-]`, the growth was 96.4%.
The result for `CN(C)Cc1ccc(C(=O)Nc2ccc3ncnc(Nc4ccc(Oc5cccc(F)c5)c(Cl)c4)c3c2)cc1` reads 80.2%.
The result for `COCC[C@H]1CCC/C=C/[C@@H]2C[C@H](O)C[C@H]2[C@H](O)/C=C/C(=O)O1` reads -40.4% (active); that for `N=C(N)c1ccc(-c2ccc(-c3ccc(F)cc3)s2)s1`, 90.4%.
The result for `COC(=O)C1=Nc2ccc(F)cc2/C1=C\c1sc(Nc2ccc(O)cc2)nc1O` reads 78.2%; that for `COc1ccc(C2=CN3CC=CCC3CC2=O)cc1` (stereo not given), 99.9%.
`N#Cc1c(-c2cccc([N+](=O)[O-])c2)cc(-c2ccc(Nc3nc(Nc4ccc(F)cc4)nc(Nc4ccc(F)cc4)n3)cc2)nc1N`: the growth is 123%.
Consider `CCCCCSB(SCCCCC)c1ccccc1`, for which the growth is 102%.
On to `CS(=O)(=O)Nc1cc(-c2ccc3ncnc(Nc4ccc5c(cnn5Cc5cccnc5)c4)c3c2)cnc1Cl`, for which the growth was 76.4%.
`O=C1NC(=C(Cl)Cl)/C(=N/S(=O)(=O)N2CCCCC2)N1`: the growth is 89.5%.
For `CCOC(=O)C1CCN(c2ccc(N3C[C@@H](CNCc4ccc(C(=N)N)cc4)OC3=O)cc2)CC1` the value was 97.2%.
The result for `COc1ccc(/C(C)=C(\c2ccc(OCCN3CCCCCC3)cc2)c2ccc(OC(=O)c3ccccc3)cc2)cc1` reads 75.3%; that for `C[C@@H]1CC[C@@]2(OC1)O[C@H]1C[C@H]3[C@@H]4CC=C5C[C@@H](O[C@@H]6O[C@H](CO)[C@@H](O[C@@H]7O[C@@H](CO)[C@H](O)[C@H]7O)[C@H](O)[C@H]6O[C@@H]6O[C@@H](C)[C@H](O)[C@@H](O)[C@H]6O)CC[C@]5(C)[C@H]4CC[C@]3(C)[C@H]1[C@@H]2C`, -51.8% (active); that for `CCOC(=O)c1c(-c2ccc(Cl)cc2)c(C#N)c2c(C#N)c(N)nn2c1N`, 87.4%.
For `CC(C)(C)c1cc(C=Nc2cccc(C(F)(F)F)c2)c(O)c(C(C)(C)C)c1` the value was 91.4%; for `Cc1ccc(/C=C2\CN(C(=O)C(Cl)Cl)C/C(=C\c3ccc(C)cc3)C2=O)cc1`, -11.7% (active).
Take `C#CC#CC#CC#CC#CC#CC#CC#CC[C@H]1OC[C@H](COC(=O)O[C@@H](C(=O)O[C@H]2C[C@@]3(O)[C@@H](OC(=O)c4ccccc4)[C@@H]4[C@]5(OC(C)=O)CO[C@@H]5C[C@H](O)[C@@]4(C)C(=O)[C@H](OC(C)=O)C(=C2C)C3(C)C)[C@@H](NC(=O)c2ccccc2)c2ccccc2)O1`: the growth was 54.5%.
The result for `COc1cc2c3c(c1O)-c1ccccc1[C@@H]1OC(=O)N(CC2)[C@H]31` reads 96.7%; that for `CN1CCN(C(=O)c2cc(-c3ccc4ncnc(N5CCc6cc(F)c(Cl)cc65)c4c3)cnc2N)CC1`, 14.5%; that for `CC(C)C[C@@H](C(=O)N[C@H](C(=O)OC1CCCC1)c1ccccc1)[C@H](O)C(=O)NO`, 70.1%.
For `CCCCCCCC/C=C\CCCCCCCCOc1ccc(CC(=O)NCC[N+](C)(C)C)cc1` the value was 70%; for `COc1ccc2c(c1)c(-c1ccc(-c3cn(C)c4ccc(OC)cc34)[nH]1)cn2C`, 58.8%.
For `CCNC(=O)Oc1ccc(/C(=C(/C)Cc2ccc(OC)cc2)c2ccc(OCCN3CCCC3)cc2)cc1`, the growth was 90.1%.
`Clc1ccc(-c2nc(-c3c[nH]c4ncccc34)cs2)cc1`: the growth was 47.7% [100 µM].
For `COc1ccc(Nc2ncccc2NC(=O)c2cn(Cc3cccc(Oc4ccccc4)c3)nn2)cc1OC` the value was 92.4%.
For `CC(C)[C@@]12C[C@@H](OC(=O)COC(=O)c3ccccc3)[C@@](C)(O1)[C@@H]1CC[C@@H](C)[C@H]1[C@@H]2OC(=O)/C=C/c1ccccc1`, the growth is 64.4%.
In the case of `CCOC(=O)c1n[nH]n2c1nc(=O)c1cnn(C)c12`, the growth is 98.1%.
The result for `N#Cc1c(-c2ccccc2)c(C#N)c2c(C#N)c(N)nn2c1N` reads 74%.

Values taken from PubChem BioAssay (NCI).
